PubChem BioAssay (NCI)
The panel holds about 83,000 compounds, 20% with a hit somewhere; the sample as a whole holds those more often.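 In brief: 96-well plates, 48 h treatment, single concentration, percent growth endpoint.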 Values without a mark were called inactive. The source made the active and inactive calls. The calls were made as follows: active = growth percent below 10; inactive = the rest.

Assays:
Experiment in all cases: NCI-60 one-dose screen, 48 h (100 = growth as untreated, 0 = no growth, -100 = all killed)
Details in all cases: 10 µM unless noted
HCT-15 colon = test system: HCT-15 colon
HT29 colon = test system: HT29 colon
SNB-75 CNS = test system: SNB-75 CNS
SNB-19 CNS = test system: SNB-19 CNS
U251 CNS = test system: U251 CNS
PC-3 prostate = test system: PC-3 prostate
SK-MEL-5 melanoma = test system: SK-MEL-5 melanoma
UACC-62 melanoma = test system: UACC-62 melanoma
LOX IMVI melanoma = test system: LOX IMVI melanoma
SK-MEL-28 melanoma = test system: SK-MEL-28 melanoma

| SMILES | growth (HCT-15 colon) | growth (HT29 colon) | growth (SNB-75 CNS) | growth (SNB-19 CNS) | growth (U251 CNS) | growth (PC-3 prostate) | growth (SK-MEL-5 melanoma) | growth (UACC-62 melanoma) | growth (LOX IMVI melanoma) | growth (SK-MEL-28 melanoma) |
| --- | --- | --- | --- | --- | --- | --- | --- | --- | --- | --- |
| Cc1cc(C)c(N2C(=O)CC(Nc3ccc(Cl)cc3Cl)C2=O)c(C)c1 (stereo not given) | 102% | 107% | 93% | 98.5% | 104% | 94.8% | 103% | 91.4% | 96% | 102% |
| Oc1[nH]c2ccccc2c1Nn1c(N=N/C=c2/ccc3c(c2)C=NN=3)n[nH]c1=S | 115% | 19.4% | 66.7% | 98.9% | 111% | 97.4% | 92% | 98.9% | 97.6% | 115% |
| CCCCCCCn1cc2c(NCCc3ccccc3)ncnc2n1 | 95.6% | 118% | 90.6% | 90.4% | 96.1% | 92.8% | 99.6% | 74.2% | 117% | 101% |
| CC1(C)[C@@H](O)CC[C@]2(C)[C@H]3CC[C@@H]4[C@H]5[C@H](C(=O)/C=C\c6ccncc6)CC[C@]5(O)CC[C@@]4(C)[C@]3(C)CC[C@@H]12 | 20.3% | 34.7% | 21.2% | 58.7% | 61.1% | 67.5% | 80.6% | 46.9% | 5.63% (active) | 74.8% |
| N#Cc1cnc2ccc(-c3cnc(N)nc3)cc2c1N1CCc2cc(F)c(Cl)cc21 | 4.26% (active) | 11.4% | 19.1% | 12.2% | 10.3% | 2.78% (active) | -92.3% (active) | -17.2% (active) | 2.73% (active) | 7.06% (active) |
| CS(=O)(=O)Nc1cc(-c2ccc3ncc(C#N)c(NCc4cccc(F)c4)c3c2)cnc1Cl | 5.75% (active) | 9.57% (active) | 45.7% | 11.9% | 10.3% | 4.17% (active) | -96.6% (active) | -20.2% (active) | -55% (active) | 4.56% (active) |
| CC1=NC2=NN3C(=NN2C(c2ccccc2)=C1)N=NC(c1ccc(Br)cc1)=C3c1ccc(Br)cc1 | 103% | 105% | 117% | 98.1% | 103% | 97.1% | 106% | 89.9% | 100% | 105% |
| O=C(O)c1ccc(-n2cc(CNc3cc(F)c(F)c(F)c3)c(-c3ccc(F)cc3)n2)cc1 | 68.1% | 108% | 100% | 95.3% | 97.8% | 79.2% | 81.2% | 64.9% | 105% | 85.9% |
| N#Cc1cccc(CN2CCc3ncn(Cc4ccc(Cl)cc4)c(=O)c3C2)c1 | 13.5% | 28.3% | 33.2% | 19.7% | 23.1% | 18.5% | 3.19% (active) | 20.6% | 35.3% | 36.9% |
| NS(=O)(=O)c1ccc(-n2cc(CN3CCCCC3)nn2)cc1 | 107% | 96.7% | 92.8% | 102% | 104% | 98.9% | 99.6% | 97.4% | 101% | 109% |
| COc1ccc([C@@H]2[C@@H](O)C(=O)N2c2cc(OC)c(OC)c(OC)c2)cc1F | 7.95% (active) | -31.9% (active) | 17.6% | 24.7% | 12.2% | 20.9% | -34% (active) | 33.4% | -4.8% (active) | 68.6% |
| COc1ccc2c(c1)c(CC(=O)[Se]CC#N)c(C)n2C(=O)c1ccc(Cl)cc1 | 7.36% (active) | -8.37% (active) | 73% | 50.3% | 19.7% | 8.19% (active) | -6.8% (active) | 55.2% | -35.8% (active) | 37.6% |
| COc1ccc(-n2c(SCc3n[nH]c(=S)o3)nc3ccc(Cl)cc3c2=O)cc1 | 93.6% | 105% | 95.5% | 92.9% | 104% | 101% | 93.5% | 92% | 101% | 95.1% |
| COc1ccccc1-n1cc(C#N)c(N)c1C(=O)c1ccc(Cl)cc1 | 36.2% | 52.8% | 62.3% | 69.4% | 91.9% | 58% | 60.1% | 46.3% | 67.9% | 74.3% |
| Cc1ccc(NC(=O)c2ccc(CN3CCOCC3)c(C(F)(F)F)c2)cc1Oc1ccc(-c2[nH]nc3ncnc(N)c23)cc1 | 40.5% | 37% | 112% | 95.5% | 66.9% | 43.4% | 16.3% | 19.4% | 59.1% | 47.8% |
| CCNC(=O)Oc1ccc(/C(=C(/C)c2ccccc2)c2ccc(OCCN3CCCCCC3)cc2)cc1 | 3.38% (active) | -14.2% (active) | -0.681% (active) | 12.7% | -44.6% (active) | 13.1% | -94.7% (active) | 16.5% | -14.8% (active) | -41.8% (active) |
| CCO/C=N/C1=C(C#N)C(c2ccc(OC)cc2)c2sc3c(C)cccc3c2O1 (stereo not given) | 18.2% | 10% | 28.2% | 28.3% | 22.1% | 9.28% (active) | 39.5% | 17.3% | 34.8% | 55.7% |
| CCOc1cccc(-c2nc3sccn3c2-c2ccnc(S(C)(=O)=O)n2)c1 | 76.8% | 99.6% | 98.4% | 91.8% | 103% | 96.9% | 99.3% | 89.6% | 78.6% | 90.5% |
| O=S(=O)(NCCCNc1nccc(-c2[nH]c(-c3ccccc3)nc2-c2ccc(Cl)c(O)c2)n1)c1ccc(Br)cc1 | 13.9% | 39.7% | 73.6% | 49% | 30.7% | 27.1% | 0.46% (active) | 13.2% | 21.6% | 17.3% |
| CCCn1cnc2c(c1=N)C(c1ccc(OC)cc1)c1sc3c(CC)cccc3c1O2 (stereo not given) | 18.9% | 5.9% (active) | 16.5% | 22% | 20.5% | 3.57% (active) | 30.3% | 15.9% | 27.4% | 57.8% |
| O=C(Cn1c(-c2ccccc2)nc2cc(Cl)c(Cl)cc21)N=Nc1c(O)[nH]c2ccc(Cl)cc12 | 68.7% | 51.4% | 101% | 87.8% | 93.8% | 70.8% | 79.5% | 71.7% | 72.2% | 66.4% |
| CC(=O)N(C)C1CCc2c(sc(NC(=O)c3ccc(C(C)(C)C)cc3)c2C(N)=O)C1 (stereo not given) | 57.1% | 77.7% | 39.2% | 74.7% | 51.8% | 45.9% | 91.7% | 85.7% | 29.5% | 80% |
| O=C(O)c1ccc(-n2cc(CNc3cc(F)c(F)c(F)c3)c(-c3cccc(F)c3)n2)cc1 | 46.8% | 106% | 106% | 97.4% | 93.3% | 79.1% | 67.4% | 58.2% | 104% | 83.2% |
| N/C(=N\C(N)=N\c1nc2ccccc2s1)c1ccc(C(F)(F)F)cc1 | 28.8% | 105% | 97.2% | 90.3% | 41.9% | 8.57% (active) | 89% | 97.8% | 18.3% | 94.8% |
| C#C[C@]1(O)CC[C@H]2[C@@H]3CC=C4c5sc(-c6ccc7c(c6)OCO7)nc5CC[C@]4(C)[C@H]3CC[C@@]21C | 10.5% | 8.04% (active) | -3.43% (active) | 15.5% | -24.5% (active) | -23.7% (active) | 50.5% | -35.5% (active) | -40.1% (active) | -39.7% (active) |
| CCCCCc1ccc(S(=O)(=O)Nc2cccc(-c3csc(NCCN4CCN(C)CC4)n3)c2)cc1 | -13.2% (active) | 19.3% | 92.8% | 79.9% | 45.7% | 65.7% | -31.1% (active) | 85.4% | -66.9% (active) | 78% |
